Drawing on PubChem BioAssay AID2330 (Broad Institute, 2010), this text covers inhibition for 36 compounds.

As a reminder, the inhibition is the relative decrease from the control value, in per cent.

Molecules are shown by their SMILES. Among all 37,000 compounds or so, about 2,800 (7.6%) were called active. Inconclusive results (about 1%) are left out. Rule as the data show it: active = inhibition above about 80%; inconclusive = no clear call, values can overlap the other calls; inactive = below that. The entries come from a sample that favours actives as a whole.

The assay is described as follows: NOMO-1 AML cell viability reduction, primary screen, STK33 inhibitor project, CellTiter-Glo luminescence (AID 2330). The note with it: NOMO-1 AML viability, 72 h, stronger effect = higher value, concentration not given here.
`Cc1cc(C(=O)Nc2cccc3c2O[C@@H](CN(C)Cc2ccc4c(c2)OCO4)[C@@H](C)CN([C@@H](C)CO)C3=O)n(C)n1`: the inhibition is 9.25% (inactive).
In the case of `CC(C)NC(=O)Nc1ccc2c(c1)C(=O)N([C@H](C)CO)C[C@H](C)[C@@H](CN(C)S(C)(=O)=O)OCCCC[C@@H](C)O2`, the inhibition is 34% (inactive).
As for `C[C@@H]1CN([C@@H](C)CO)C(=O)c2cccc(NC(=O)Nc3ccc(F)cc3)c2O[C@H]1CN(C)C(=O)Nc1ccc(F)cc1`, the inhibition is -5.44% (inactive).
Then `C[C@H]1CN([C@@H](C)CO)C(=O)Cc2cc(NC(=O)Cc3ccccc3)ccc2O[C@@H]1CN(C)Cc1ccc(Cl)c(Cl)c1`, with 96.8% (active); and `COc1cc(O)cc(C)c1C(=O)OC1C(CO)OC(n2ccc(=O)[nH]c2=O)C1OC(C)=O` (stereo unspecified), with 6.97% (inactive); and `Cc1ccc(OCC(=O)Nc2cccc(NC(=O)c3ccco3)c2)cc1C`, with 30.6% (inactive).
For the compound `COc1ccc(C(=O)CCC(=O)Nc2cccnc2)c(OC)c1`, the inhibition was 1.52% (inactive).
As for `COc1ccc(S(=O)(=O)N(C)C[C@H]2Oc3ccc(NS(C)(=O)=O)cc3C(=O)N([C@H](C)CO)C[C@H]2C)cc1`, the figure is -0.557% (inactive).
Turning to `C=C1C(=O)OC2/C=C(\C)CC3C=C(CC/C=C(\C)CCC12)C(=O)O3` (stereo unspecified), the inhibition is 114% (active).
As for `Cc1noc(C)c1NC(=O)Nc1ccc2c(c1)C(=O)N([C@@H](C)CO)C[C@H](C)[C@H](CN(C)Cc1ccc(-c3ccccc3)cc1)O2`, the figure is 28.6% (inactive); as for `C/C=C(/C)C(=O)O[C@H]1CC(C)(C)C[C@H]2C3=CCC4[C@@]5(C)CC[C@H](O[C@@H]6O[C@H](C(=O)O)[C@@H](O[C@@H]7O[C@H](CO)[C@H](O)[C@H](O)[C@H]7O[C@@H]7O[C@H](CO)[C@@H](O)[C@H](O)[C@H]7O)[C@H](O)[C@H]6O[C@@H]6O[C@@H](C)[C@H](O)[C@@H](O)[C@H]6O)C(C)(C)C5CC[C@@]4(C)[C@]3(C)[C@@H](OC(C)=O)[C@@H](O)[C@@]12COC(C)=O` (stereo partly specified), 121% (active).
With `C[C@H]1CN([C@@H](C)CO)C(=O)c2cc(NC(=O)Nc3ccccc3)ccc2O[C@H]1CN(C)S(C)(=O)=O`, the inhibition was 15.5% (inactive).
Take `C[C@@H]1CN([C@@H](C)CO)C(=O)c2cc(NS(=O)(=O)c3ccccc3)ccc2O[C@@H]1CN(C)Cc1ccc(C(=O)O)cc1`: the inhibition was 28.2% (inactive).
As for `COc1ccc(N(Cc2cc3ccccc3[nH]c2=O)C(=O)c2cccc(OC)c2)cc1`, the figure is -11% (inactive).
As for `COc1cc(NC(=O)COc2ccc(Cl)cc2C)c(OC)cc1Cl`, the figure is -5.6% (inactive).
`CC1OC(OC2C(OC3C(O[C@H]4CC[C@@]5(C)C(CC[C@]6(C)C5CC=C5[C@@H]7CC(C)(C)C[C@@H](O)[C@]7(C)CC[C@]56C)C4(C)C)OC(C(=O)O)C(O)C3O)OC(CO)C(O)C2O)C(O)C(O)C1O` (stereo partly specified): the inhibition was 25.4% (inactive).
As for `CC1(C)CC[C@@]2(C(=O)O)C(C1)C1=CCC3[C@@]4(C)CC[C@H](O)C(C)(C)C4CC[C@@]3(C)[C@]1(C)C[C@H]2O` (stereo partly specified), the figure is 108% (active).
In the case of `CC(=O)N[C@@H](C(=O)O[C@H]1CCC(C)(C)[C@@H]2CCC3=C(COC3=O)[C@@]12C)C(C)C`, the inhibition is 25.2% (inactive).
`O=C(/C=C/c1ccccc1)NCCCCNCCCNC(=O)/C=C/c1ccccc1`: the inhibition is 11.1% (inactive).
With `C[C@H]1CN([C@@H](C)CO)C(=O)c2cc(NS(=O)(=O)c3cn(C)cn3)ccc2O[C@H]1CN(C)CC1CCCCC1`, the inhibition was 0.874% (inactive).
Regarding `C[C@@H]1CN([C@@H](C)CO)C(=O)c2cc(NS(=O)(=O)c3cccs3)ccc2O[C@@H]1CN(C)S(=O)(=O)c1ccc(F)cc1`, the inhibition was 7.75% (inactive).
Turning to `Cc1ccc2nc(C)c3c(c2c1)N(c1ccccc1)CC3`, the inhibition is 122% (active).
Then `Nc1nnc(SCC(=O)Nc2ccc(Cl)cc2O)s1`, with 14.9% (inactive); and `Cc1ccc(NC(=O)COc2ccccc2C)c([N+](=O)[O-])c1`, with -19.4% (inactive); and `COc1ccc(S(=O)(=O)N(C)C[C@@H]2Oc3ccc(NC(=O)C4CC4)cc3CC(=O)N([C@@H](C)CO)C[C@@H]2C)cc1`, with -0.988% (inactive).
As for `CC(C)NC(=O)Nc1ccc2c(c1)CC(=O)N([C@H](C)CO)C[C@H](C)[C@H](CN(C)Cc1ccc3c(c1)OCO3)O2`, the inhibition was 14.7% (inactive).
Take `COC(=O)c1c(NC(=O)COc2ccc(C(C)C)c(C)c2)sc2c1CCC2`: the inhibition is -13.1% (inactive).
On to `C=CC(C)(O)CCC1(C)C2=C(C(OC(C)=O)C(OC(C)=O)C1C)C(C)(C)CCC2` (stereo unspecified), for which the inhibition was 115% (active).
Then `CC1(C)C2CC[C@]3(C)C(C(=O)C=C4[C@@H]5C[C@@](C)(C(=O)O)CC[C@]5(C)CC[C@]43C)[C@@]2(C)CC[C@@H]1O` (stereo partly specified), with 63.8% (inactive); and `C=C1CCC(C)C(C)(CCC2=CC(OC)OC2=O)C/C=C\C=C\1C(=O)O` (stereo unspecified), with 9.74% (inactive); and `C[C@@H]1CN([C@@H](C)CO)C(=O)c2cccc(NC(=O)Nc3ccc(F)cc3)c2O[C@@H]1CN(C)Cc1ccc(C(=O)O)cc1`, with 0.82% (inactive).
As for `CC(C)NC(=O)N(C)C[C@H]1Oc2ccc(NC(=O)Cn3cnnn3)cc2CC(=O)N([C@H](C)CO)C[C@H]1C`, the figure is 36.1% (inactive); as for `C[C@H](CO)N1C[C@H](C)[C@H](CN(C)Cc2ccc(C(F)(F)F)cc2)Oc2ccc(NS(C)(=O)=O)cc2C1=O`, 3.14% (inactive).
With `C[C@H]1CN([C@@H](C)CO)C(=O)c2cccc(NC(=O)C3CCCCC3)c2O[C@H]1CN(C)C(=O)NC1CCCCC1`, the inhibition was -16% (inactive).
As for `C[C@@H]1CN([C@H](C)CO)C(=O)Cc2cc(N(C)C)ccc2O[C@@H]1CN(C)Cc1ccccc1`, the figure is 124% (active); as for `Cc1cc(C)c(OCC(=O)Nc2cccnc2)c(Br)c1`, 5.52% (inactive).
